Measurements published in the supplement of paper PMC4466140.

What follows are binders tested against ScBbc1 (assay: SPOT peptide array binding signal intensity (averaged, normalized) (arbitrary units (background-subtracted, floor 0; scale differs between SH3 domains)); higher = stronger binding of the SH3 domain to the peptide).
Outline: (§1)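 GST-SH3 fusions from four yeast species, purified on glutathione Sepharose, were incubated at 10 μg/ml overnight at 4°C on membranes of synthetic 15-mer peptides in which cysteines were replaced with serines. Binding signal is the normalized, background-subtracted spot intensity averaged over replicates, in domain-specific arbitrary units.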
For KDKKTKPTPPPKPSH, the “SPOT peptide array binding signal intensity” value was ≤ 0.

What follows are binders tested against ScBem1-D1 in the same assay as above.
Outline: as §1
With KDKKTKPTPPPKPSH the “SPOT peptide array binding signal intensity” value was 9.

The binders below were run against ScBzz1-D1 in the same assay as above.
Outline: as §1
With KDKKTKPTPPPKPSH the “SPOT peptide array binding signal intensity” value was ≤ 0.

These binders were tested against ScBzz1-D2 in the same assay as above.
Outline: as §1
For KDKKTKPTPPPKPSH, the “SPOT peptide array binding signal intensity” value was 79.

The binders below were run against ScCyk3 in the same assay as above.
Outline: as §1
KDKKTKPTPPPKPSH was tested, and the “SPOT peptide array binding signal intensity” value was 1.

Each binder was assayed against ScFus1 in the same assay as above.
Outline: as §1
KDKKTKPTPPPKPSH was tested, and the “SPOT peptide array binding signal intensity” value was 31.

What follows are binders tested against ScHof1 in the same assay as above.
Outline: as §1
KDKKTKPTPPPKPSH was tested, and the “SPOT peptide array binding signal intensity” value was 1.75.

The binders below were run against ScHse1 in the same assay as above.
Outline: as §1
With KDKKTKPTPPPKPSH the “SPOT peptide array binding signal intensity” value was 38.

Each binder was assayed against ScLsb1 in the same assay as above.
Outline: as §1
With KDKKTKPTPPPKPSH the “SPOT peptide array binding signal intensity” value was ≤ 0.

Each binder was assayed against ScLsb2 in the same assay as above.
Outline: as §1
KDKKTKPTPPPKPSH was tested, and the “SPOT peptide array binding signal intensity” value was ≤ 0.

The binders below were run against ScLsb3 in the same assay as above.
Outline: as §1
For KDKKTKPTPPPKPSH, the “SPOT peptide array binding signal intensity” value was 328.

Each binder was assayed against ScLsb4 in the same assay as above.
Outline: as §1
KDKKTKPTPPPKPSH was tested, and the “SPOT peptide array binding signal intensity” value was ≤ 0.

The binders below were run against ScMyo3 in the same assay as above.
Outline: as §1
With KDKKTKPTPPPKPSH the “SPOT peptide array binding signal intensity” value was ≤ 0.

What follows are binders tested against ScMyo5 in the same assay as above.
Outline: as §1
KDKKTKPTPPPKPSH was tested, and the “SPOT peptide array binding signal intensity” value was ≤ 0.

Each binder was assayed against ScNbp2 in the same assay as above.
Outline: as §1
KDKKTKPTPPPKPSH was tested, and the “SPOT peptide array binding signal intensity” value was 17.

These binders were tested against ScPex13 in the same assay as above.
Outline: as §1
In the case of KDKKTKPTPPPKPSH, the “SPOT peptide array binding signal intensity” value is reported as ≤ 0.

These binders were tested against ScRvs167 in the same assay as above.
Outline: as §1
KDKKTKPTPPPKPSH was tested, and the “SPOT peptide array binding signal intensity” value was 1.17.

What follows are binders tested against ScSho1 in the same assay as above.
Outline: as §1
With KDKKTKPTPPPKPSH the “SPOT peptide array binding signal intensity” value was 334.

Each binder was assayed against ScSla1-D1-D2 in the same assay as above.
Outline: as §1
For KDKKTKPTPPPKPSH, the “SPOT peptide array binding signal intensity” value was 9.

Each binder was assayed against ScSla1-D3 in the same assay as above.
Outline: as §1
In the case of KDKKTKPTPPPKPSH, the “SPOT peptide array binding signal intensity” value is reported as 5.

These binders were tested against SpAbp1-D1 in the same assay as above.
Outline: as §1
KDKKTKPTPPPKPSH was tested, and the “SPOT peptide array binding signal intensity” value was 148.

What follows are binders tested against SpBbc1 in the same assay as above.
Outline: as §1
For KDKKTKPTPPPKPSH, the “SPOT peptide array binding signal intensity” value was 3.75.

Each binder was assayed against SpBzz1-D1 in the same assay as above.
Outline: as §1
KDKKTKPTPPPKPSH was tested, and the “SPOT peptide array binding signal intensity” value was 26.5.

What follows are binders tested against SpBzz1-D2 in the same assay as above.
Outline: as §1
With KDKKTKPTPPPKPSH the “SPOT peptide array binding signal intensity” value was ≤ 0.

Each binder was assayed against SpCyk3 in the same assay as above.
Outline: as §1
With KDKKTKPTPPPKPSH the “SPOT peptide array binding signal intensity” value was ≤ 0.

These binders were tested against SpHof1 in the same assay as above.
Outline: as §1
For KDKKTKPTPPPKPSH, the “SPOT peptide array binding signal intensity” value was 5.5.

These binders were tested against SpHof1-2 in the same assay as above.
Outline: as §1
KDKKTKPTPPPKPSH was tested, and the “SPOT peptide array binding signal intensity” value was 5.5.

The binders below were run against SpHof1-3 in the same assay as above.
Outline: as §1
In the case of KDKKTKPTPPPKPSH, the “SPOT peptide array binding signal intensity” value is reported as 67.8.

The binders below were run against SpHse1 in the same assay as above.
Outline: as §1
For KDKKTKPTPPPKPSH, the “SPOT peptide array binding signal intensity” value was 9.25.

What follows are binders tested against SpLsb1 in the same assay as above.
Outline: as §1
For KDKKTKPTPPPKPSH, the “SPOT peptide array binding signal intensity” value was 70.5.

The binders below were run against SpLsb4 in the same assay as above.
Outline: as §1
For KDKKTKPTPPPKPSH, the “SPOT peptide array binding signal intensity” value was ≤ 0.

These binders were tested against SpMyo1 in the same assay as above.
Outline: as §1
For KDKKTKPTPPPKPSH, the “SPOT peptide array binding signal intensity” value was 2.

These binders were tested against SpNbp2 in the same assay as above.
Outline: as §1
KDKKTKPTPPPKPSH was tested, and the “SPOT peptide array binding signal intensity” value was 31.

These binders were tested against SpPex13 in the same assay as above.
Outline: as §1
For KDKKTKPTPPPKPSH, the “SPOT peptide array binding signal intensity” value was 9.

The binders below were run against SpRvs167 in the same assay as above.
Outline: as §1
With KDKKTKPTPPPKPSH the “SPOT peptide array binding signal intensity” value was 2.

The binders below were run against SpSla1-D1-D2 in the same assay as above.
Outline: as §1
KDKKTKPTPPPKPSH was tested, and the “SPOT peptide array binding signal intensity” value was 1.5.

The binders below were run against SpSla1-D3 in the same assay as above.
Outline: as §1
For KDKKTKPTPPPKPSH, the “SPOT peptide array binding signal intensity” value was ≤ 0.
